{"source": "PubChem BioAssay AID602179", "about": "(National Center for Advancing Translational Sciences (NCATS), 2012)", "note": "Among all 390,000 compounds or so, about 360 (0.092%) were called active. Entries that show only a call come without a potency. The call rests on the fitted dose curve; in most records, active means well fitted inhibition curve with a large enough effect; inconclusive means small, poorly fitted or top-dose-only effect; inactive means no such curve, though single readings can be large or run the other way. The full list was thinned out, with actives kept by preference. Potency means the concentration at half of the fitted maximal effect."}
{"molecular_target": "Isocitrate dehydrogenase [NADP] cytoplasmic (Homo sapiens) (UniProt O75874)", "sequence (O75874 whole entry R132H, stated change not applied)": "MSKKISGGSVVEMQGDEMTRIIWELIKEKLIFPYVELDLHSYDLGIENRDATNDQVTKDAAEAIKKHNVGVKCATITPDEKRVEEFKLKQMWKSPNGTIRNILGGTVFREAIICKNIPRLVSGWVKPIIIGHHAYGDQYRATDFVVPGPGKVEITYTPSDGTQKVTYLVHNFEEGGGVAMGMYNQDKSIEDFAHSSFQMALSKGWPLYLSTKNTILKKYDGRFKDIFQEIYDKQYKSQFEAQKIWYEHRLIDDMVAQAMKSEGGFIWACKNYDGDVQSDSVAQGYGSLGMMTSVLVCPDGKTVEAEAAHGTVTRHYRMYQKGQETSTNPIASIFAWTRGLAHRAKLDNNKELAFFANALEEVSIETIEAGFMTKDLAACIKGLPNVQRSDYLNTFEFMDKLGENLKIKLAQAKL", "test": "qHTS for Inhibitors of mutant isocitrate dehydrogenase 1 (IDH1): qHTS; further: nearly all actives have a fitted effect of over 65% in size", "conditions": "IDH1-R132H enzyme, NADPH consumption, diaphorase/resazurin fluorescence; series mostly up to 76.6 µM", "description": "Unbiased genomic sequencing for 22 glioma genomes found recurrent mutation of isocitrate dehydrogenase 1 (IDH1) on chromosome 2q33-a gene encoding the cytosolic isoform of IIDH1associated with the tricarboxylic acid cycle (TCA) that catalyzes the oxidative decarboxylation of isocitrate, yielding alpha-ketoglutarate and CO2 via NADP+ to NADPH conversion. Subsequent studies confirmed the recurrent IDH mutations in up to 70% of secondary gliomas and in 10% of AML cases. […] This in effect defines IDH1 as an oncogene, and provides an extraordinary opportunity to discover chemical probes against mutant IDH1 that may translate into much needed new therapies for glioma and AML patients. […] NIH Chemical Genomics Center [NCGC] NIH Molecular Libraries Probe Centers Network [MLPCN] MLPCN Grant: DA032129 Assay Submitter (PI): Lenny Dang, Agios Pharmaceuticals\nIDH1-R132H (0.5 ug/mL) was dispensed into black, solid-bottom 1536-well plates at 3 uL/well in 20 mM Tris-HCl (pH 7.5), 150 mM NaCl, 10 mM MgCl2, 4 mM beta-ME, and 0.05% protease-free BSA. Then, 23 nL of compounds or DMSO were delivered to each well using a pin tool. A pre-read was run on the Viewlux to identify fluorescent compounds (540 nm excitation filter, 598 nm emission filter, bodipy mirror and 2 second exposure). After 30 minutes of incubation with compound, 3 uL of substrate mix were dispensed (0.016 mM NADPH, 2 mM alpha-KG, 20 mM Tris-HCl (pH 7.5), 150 mM NaCl, 10 mM MgCl2, and 0.05% protease-free BSA). Plates were spun for 1 min at 1000xg and incubated at room temperature for 80 min. Then 1.5 uL of each detection reagent component for the coupling system were added (0.12 mg/mL diaphorase and 0.072 mM resazurin, each in 20 mM Tris-HCl (pH 7.5), 150 mM NaCl, 10 mM MgCl2, and 0.05% protease-free BSA ) The protein, substrate and two detection components were maintained at 4 °C throughout the screen. Additionally, the substrate and resazurin reagents were protected from light. The plates were measured on an Envision plate reader for fluorescence signal using a 540 nm excitation filter and 590 nm emission filter with 10 flashes. 1x and 0x (no-enzyme) IDH1-R132H enzyme control were used to normalize %Activity of identified inhibitors; 0x enzyme values corresponded to 100% Activity (full inhibition), while 1x IDH1-R132H enzyme values were used to normalize 0%Activity (no inhibition). Concentration-response curves were fitted to the signals arising from the resulting fluorescence. The concentration-effect curves were then classified based on curve quality (r2), response magnitude and degree of measured activity, and compounds were subsequently categorized based on their curve class. […] Keywords: isocitrate dehydrogenase, IDH1, IDH1-R132H, MLSMR, MLPCN, NIH Roadmap, qHTS, NCGC"}
{"compound": "CC(C)(C)c1ccc(S(=O)(=O)Nc2ccc(O)c(Sc3nc4ccccc4s3)c2)cc1", "Potency": "39.8 µM (active)"}
{"compound": "Cn1c(O)c(C=NCCN2CCNCC2)c(=O)n(C)c1=O", "Potency": "inactive"}
{"compound": "CCOCCc1c(O)[nH]c(=S)[nH]c1=O", "Potency": "inactive"}
{"compound": "O=C(Nc1ccc(Cl)cc1C(=O)c1ccccc1)c1cc(Cl)cc(Cl)c1", "Potency": "inactive"}
{"compound": "CC(C)Oc1ccc(NC(=O)c2cc3ccccc3o2)cc1", "Potency": "inactive"}
